Calls of active or inactive are those of the source. Rule for the calls: active = hit-call score of the fitted dose curve at least 0.9, where 1 is the maximum; inactive = score below 0.9.
How the values were obtained:
[1] = read-out: Transforming growth factor beta 1 (TGFb1), TGFB1 (gene 7040); test: BSK_KF3CT_TGFb1: BioMAP Diversity Plus: KF3CT Assay for Transforming growth factor beta 1 (TGFb1) Biomarker Activity (AID 2283072); settings: primary human keratinocytes with fibroblasts; actives raise or lower the signal
Outline: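 Human keratinocyte/foreskin fibroblast co-culture; TGF-b1 measured by ELISA 24 h after dosing, fitted bidirectionally versus DMSO. Cytotoxicity checked in parallel cultures by total protein (SRB staining, 560 nm).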

[2] = read-out: C-C motif chemokine 2 (Homo sapiens) (UniProt P13500); test: BSK_KF3CT_MCP1: BioMAP Diversity Plus: KF3CT Assay for Monocyte Chemoattractant Protein 1 (MCP1/CCL2) Biomarker Activity (AID 2283073); settings: primary human keratinocytes with fibroblasts; actives raise or lower the signal
Outline: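 KF3CT skin co-culture (keratinocytes/foreskin fibroblasts), 24 h post-dose; MCP-1 by ELISA; gain/loss of signal fit bidirectionally vs DMSO baseline.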

[3] = read-out: Matrix Metallopeptidase 9 (MMP9), MMP9 (gene 4318); test: BSK_KF3CT_MMP9: BioMAP Diversity Plus: KF3CT Assay for Matrix Metallopeptidase 9 (MMP9) Biomarker Activity (AID 2283074); settings: primary human keratinocytes with fibroblasts; actives raise or lower the signal;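 for AC50: MMP9 protein level quantified by ELISA in the co-culture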
Outline: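 Human keratinocyte and foreskin fibroblast co-culture exposed to chemicals for 24 h; MMP9 biomarker measured by ELISA, bidirectional fitting relative to DMSO; cytotoxicity tracked by SRB total protein staining in parallel cultures.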

[4] = read-out: urokinase plasminogen activator (uPA), PLAU (gene 5328); test: BSK_KF3CT_uPA: BioMAP Diversity Plus: KF3CT Assay for urokinase plasminogen activator (uPA) Biomarker Activity (AID 2283075); settings: primary human keratinocytes with fibroblasts; actives raise or lower the signal
Outline: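 Primary human keratinocyte/foreskin fibroblast co-culture exposed to chemical; uPA measured by ELISA at 24 h. Bidirectional fit versus DMSO, with parallel SRB total-protein staining for cytotoxicity.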

CD40, CD40 (gene 958) [5] = test: BSK_LPS_CD40: BioMAP Diversity Plus: LPS Assay for CD40 Biomarker Activity (AID 2283076); settings: primary human HUVEC with PBMC; actives raise or lower the signal
Outline: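 ELISA readout of CD40 in HUVEC/PBMC co-culture (BSK_LPS system), 24 h post-dosing; bidirectional curve fit, DMSO baseline; parallel SRB total-protein staining for cytotoxicity.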

[6] = read-out: E-selectin (Homo sapiens) (UniProt P16581); test: BSK_LPS_Eselectin: BioMAP Diversity Plus: LPS Assay for Eselectin Biomarker Activity (AID 2283077); settings: primary human HUVEC with PBMC; actives raise or lower the signal
Outline: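 ELISA readout of E-selectin, 24 h post-dose, HUVEC + PBMC co-culture (LPS system). Gain or loss of signal vs DMSO baseline, bidirectional fit.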

[7] = read-out: Interleukin-8 (IL8), CXCL8 (gene 3576); test: BSK_LPS_IL8: BioMAP Diversity Plus: LPS Assay for Interleukin-8 (IL8) Biomarker Activity (AID 2283078); settings: primary human HUVEC with PBMC; actives raise or lower the signal
Outline: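 HUVEC + PBMC co-culture, LPS-activated; test chemicals dosed, IL-8 read by ELISA at 24 h. Bidirectional curve fit vs DMSO baseline (gain or loss of signal).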

[8] = BSK_LPS_SRB: Viability Assessment in the BioMAP Diversity Plus: LPS Assay (AID 2283079); settings: primary human HUVEC with PBMC;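 note: total protein by sulforhodamine B absorbance as a cytotoxicity measure; measured one day after compound addition; fitted in both directions against DMSO so loss or gain of signal counts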
Outline: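 HUVEC + PBMC co-culture, LPS-stimulated; compound 24 h. 10% TCA fix, 0.1% SRB stain, A560. Bidirectional fit vs DMSO.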

[9] = read-out: Interleukin-1 alpha (IL1a), IL1A (gene 3552); test: BSK_LPS_IL1a: BioMAP Diversity Plus: LPS Assay for Interleukin-1 alpha (IL1a) Biomarker Activity (AID 2283080); settings: primary human HUVEC with PBMC; actives raise or lower the signal
Outline: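 HUVEC/PBMC co-culture, LPS system; 24 h after dosing; IL-1a by ELISA; gain or loss of signal fitted bidirectionally vs DMSO baseline.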

[10] = BSK_LPS_PGE2: BioMAP Diversity Plus: LPS Assay for Prostaglandin E2 (PGE2) Biomarker Activity (AID 2283082); settings: primary human HUVEC with PBMC; actives raise or lower the signal;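 for AC50: secreted prostaglandin E2 measured by ELISA in LPS-stimulated co-culture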
Outline: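 HUVEC plus human PBMC co-culture stimulated with LPS; secreted PGE2 quantified by ELISA 24 h after chemical dosing. Activity fitted bidirectionally against DMSO baseline; parallel SRB staining (0.1% SRB after 10% TCA fixation, 560 nm) flags overt cytotoxicity.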

[11] = read-out: Macrophage colony-stimulating factor (MCSF), CSF1 (gene 1435); test: BSK_LPS_MCSF: BioMAP Diversity Plus: LPS Assay for Macrophage colony-stimulating factor (MCSF) Biomarker Activity (AID 2283083); settings: primary human HUVEC with PBMC; actives raise or lower the signal
Outline: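 HUVEC + PBMC co-culture (human primary), 24 h post-dose; M-CSF by ELISA; gain/loss of signal fitted bidirectionally vs DMSO baseline.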

[12] = read-out: Tissue Factor, F3 (gene 2152); test: BSK_LPS_TissueFactor: BioMAP Diversity Plus: LPS Assay for Tissue Factor Biomarker Activity (AID 2283084); settings: primary human HUVEC with PBMC; actives raise or lower the signal
Outline: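 HUVEC/PBMC co-culture, LPS-activated; CD142 ELISA read 24 h post-dose; bidirectional curve fit vs DMSO negative control.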

[13] = read-out: Tumor necrosis factor (Homo sapiens) (UniProt P01375); test: BSK_LPS_TNFa: BioMAP Diversity Plus: LPS Assay for Tumour Necrosis Factor alpha (TNFa) Biomarker Activity (AID 2283085); settings: primary human HUVEC with PBMC; actives raise or lower the signal
Outline: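 Human umbilical vein endothelial cells co-cultured with PBMC and stimulated with LPS. TNFa was measured by ELISA 24 h after chemical dosing, fitted bidirectionally relative to DMSO.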

[14] = read-out: Vascular cell adhesion molecule 1 (VCAM1), VCAM1 (gene 7412); test: BSK_LPS_VCAM1: BioMAP Diversity Plus: LPS Assay for Vascular cell adhesion molecule 1 (VCAM1) Biomarker Activity (AID 2283086); settings: primary human HUVEC with PBMC; actives raise or lower the signal
Outline: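 Human umbilical vein endothelial cells co-cultured with PBMC and stimulated with LPS; VCAM-1 measured by ELISA 24 h after dosing. Bidirectional curve fitting against DMSO baseline; cytotoxicity tracked in parallel by SRB total-protein staining.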

CD40, CD40 (gene 958) [15] = test: BSK_SAg_CD40: BioMAP Diversity Plus: SAg Assay for CD40 Biomarker Activity (AID 2283088); settings: primary human HUVEC with PBMC; actives raise or lower the signal
Outline: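 HUVEC/PBMC co-culture, 24 h post-dose; CD40 by ELISA, fluorescence intensity; bidirectional fit vs DMSO negative control.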

CD69, CD69 (gene 969) = test: BSK_SAg_CD69: BioMAP Diversity Plus: SAg Assay for CD69 Biomarker Activity (AID 2283089); settings: primary human HUVEC with PBMC; actives raise or lower the signal;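 for AC50: cell surface CD69 protein quantified by ELISA with fluorescence detection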
Outline: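 Values derive from bidirectional fitting relative to DMSO vehicle. Cells: umbilical vein endothelium plus peripheral blood mononuclear cells, treated 24 h before fluorescent ELISA for CD69.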

[16] = read-out: Monocyte Chemoattractant Protein-1 (MCP1), CCL2 (gene 6347); test: BSK_SAg_MCP1: BioMAP Diversity Plus: SAg Assay for Monocyte Chemoattractant Protein-1 (MCP1) Biomarker Activity (AID 2283090); settings: primary human HUVEC with PBMC; actives raise or lower the signal
Outline: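 MCP-1 levels in the endothelial–PBMC SAg co-culture were quantified by ELISA at 24 h post-dosing; both increases and decreases versus DMSO scored. Cytotoxicity monitored by SRB total protein in parallel cultures.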

[17] = read-out: Monocyte Chemoattractant Protein-1 (MCP1), CCL2 (gene 6347); test: BSK_LPS_MCP1: BioMAP Diversity Plus: LPS Assay for Monocyte Chemoattractant Protein-1 (MCP1) Biomarker Activity (AID 2283081); settings: primary human HUVEC with PBMC; actives raise or lower the signal;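 for AC50: secreted MCP-1 protein quantified by ELISA in culture supernatant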
Outline: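 ELISA read-out of MCP-1 after 24 h chemical dosing of a human umbilical vein endothelial cell/peripheral blood mononuclear cell co-culture stimulated with LPS. Gain or loss of signal fitted relative to DMSO controls.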

CD38, CD38 (gene 952) = test: BSK_SAg_CD38: BioMAP Diversity Plus: SAg Assay for CD38 Biomarker Activity (AID 2283087); settings: primary human HUVEC with PBMC; actives raise or lower the signal
Outline: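 Human HUVEC plus PBMC co-culture stimulated with superantigen; CD38 measured by ELISA 24 h after chemical dosing. Fluorescence read-out, bidirectional fit against DMSO; cytotoxicity tracked in parallel by SRB and Alamar Blue.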

Measured: AC50

Chain of Tumor necrosis factor (Homo sapiens) (P01375 whole entry, looked up): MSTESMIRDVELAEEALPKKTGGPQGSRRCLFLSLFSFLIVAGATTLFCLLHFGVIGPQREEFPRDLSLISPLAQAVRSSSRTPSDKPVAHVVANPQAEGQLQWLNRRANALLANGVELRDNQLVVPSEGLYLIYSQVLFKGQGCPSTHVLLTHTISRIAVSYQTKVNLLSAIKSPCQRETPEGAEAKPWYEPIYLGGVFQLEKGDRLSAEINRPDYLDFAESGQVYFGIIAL
Chain of E-selectin (Homo sapiens) (P16581 whole entry, looked up): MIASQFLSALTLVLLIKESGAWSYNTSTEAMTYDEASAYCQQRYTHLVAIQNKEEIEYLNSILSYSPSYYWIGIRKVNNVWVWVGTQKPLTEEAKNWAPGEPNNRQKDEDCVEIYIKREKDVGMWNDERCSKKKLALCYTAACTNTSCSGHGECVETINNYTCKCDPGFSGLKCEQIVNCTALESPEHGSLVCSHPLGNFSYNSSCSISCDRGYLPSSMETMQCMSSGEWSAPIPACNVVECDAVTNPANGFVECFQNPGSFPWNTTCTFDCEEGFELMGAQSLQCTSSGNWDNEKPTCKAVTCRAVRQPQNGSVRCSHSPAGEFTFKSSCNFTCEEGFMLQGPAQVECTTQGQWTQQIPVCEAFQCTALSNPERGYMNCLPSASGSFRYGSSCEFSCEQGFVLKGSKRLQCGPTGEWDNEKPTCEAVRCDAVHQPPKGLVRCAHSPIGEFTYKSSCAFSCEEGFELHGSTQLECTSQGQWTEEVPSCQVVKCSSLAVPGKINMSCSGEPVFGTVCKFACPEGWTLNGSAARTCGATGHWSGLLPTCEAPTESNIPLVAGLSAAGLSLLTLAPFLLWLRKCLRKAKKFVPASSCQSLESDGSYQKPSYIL

Clc1ccccc1C(c1ccccc1)(c1ccccc1)n1ccnc1
active: [1] 6.57 µM | [2] 7.25 µM | [3] 5.43 µM | [4] 9.72 µM | CD40, CD40 (gene 958) [5] 14.7 µM | [6] 30.7 µM | [7] 30.9 µM | [8] 23.1 µM | [9] 30.5 µM | [10] 5.45 µM | [11] 28.3 µM | [12] 31.9 µM | [13] 32.9 µM | [14] 22.4 µM | CD40, CD40 (gene 958) [15] 20 µM | CD69, CD69 (gene 969) 24.3 µM | [16] 26.1 µM

Cc1ccc(C(C)C)cc1
not listed: [11] | CD38, CD38 (gene 952)
inactive: all other assays above

CC1(C)NC(=O)N(c2ccc([N+](=O)[O-])c(C(F)(F)F)c2)C1=O
not listed: CD40, CD40 (gene 958) [5] | [17]
inactive: all other assays above

OCCO
not listed: [2] | [11] | CD38, CD38 (gene 952)
inactive: all other assays above

CCCCCCCCCCCO
not listed: [11] | [17] | CD38, CD38 (gene 952)
inactive: all other assays above

CCCCCCCCCCCCO
active: [1] 30.9 µM | [2] 35 µM | [3] 33 µM | [4] 30.4 µM | [6] 19.8 µM | [8] 30.4 µM | [9] 36.3 µM | [17] 34.8 µM | [11] 32.2 µM | [12] 19.8 µM | [13] 29.7 µM | [14] 19.8 µM | CD40, CD40 (gene 958) [15] 31.6 µM | CD69, CD69 (gene 969) 31 µM | [16] 30.4 µM
inactive: CD40, CD40 (gene 958) [5] | [7] | [10]

O=C(O)Cc1cc(I)c(Oc2ccc(O)c(I)c2)c(I)c1
active: [1] 29.9 µM | [3] 20 µM | [13] 13 µM
not listed: [11] | CD38, CD38 (gene 952)
inactive: all other assays above

NC(=O)c1nc(-c2cccc(-c3cc(F)ccc3OCC(F)(F)C(F)(F)F)c2)n[nH]1
active: [1] 36.1 µM | [2] 34 µM | [3] 39.7 µM | [4] 43.1 µM | CD40, CD40 (gene 958) [5] 22.6 µM | [6] 37.7 µM | [7] 33.7 µM | [8] 31.6 µM | [9] 41.4 µM | [17] 33.6 µM | [10] 38.2 µM | [12] 33.4 µM | [13] 37.4 µM | [14] 35.3 µM | CD40, CD40 (gene 958) [15] 26.9 µM | CD69, CD69 (gene 969) 26.2 µM | [16] 29 µM

CCCCCCCCOc1ccc(C(=O)c2ccccc2)c(O)c1
active: CD40, CD40 (gene 958) [5] 25.3 µM | [12] 12.6 µM | CD40, CD40 (gene 958) [15] 30.3 µM
not listed: [17] | CD38, CD38 (gene 952)
inactive: all other assays above

CC(C)(c1cc(Br)c(O)c(Br)c1)c1cc(Br)c(O)c(Br)c1
inactive: [10]
active: [1] 1.69 µM | [2] 4.16 µM | [3] 3.69 µM | [4] 3.65 µM | CD40, CD40 (gene 958) [5] 24.1 µM | [6] 28.7 µM | [7] 30.3 µM | [8] 29.8 µM | [9] 29.9 µM | [17] 29.1 µM | [12] 30.1 µM | [13] 19.1 µM | [14] 26.7 µM | CD40, CD40 (gene 958) [15] 23 µM | CD69, CD69 (gene 969) 28.4 µM | [16] 29 µM

Cc1cccc2ccccc12
not listed: [11] | [17] | CD38, CD38 (gene 952)
inactive: all other assays above

CC(O)CC(C)(C)O (stereo not drawn)
not listed: [11] | [17] | CD38, CD38 (gene 952)
inactive: all other assays above

Oc1ccc2ccccc2c1
active: CD40, CD40 (gene 958) [5] 22.1 µM | [6] 16.1 µM | [10] 13.2 µM
inactive: all other assays above

CCCCCCCCCCCC[N+](C)(C)C
inactive: [10]
active: [1] 26.6 µM | [2] 29.7 µM | [3] 30.7 µM | [4] 34 µM | CD40, CD40 (gene 958) [5] 16.9 µM | [6] 20.3 µM | [7] 20 µM | [8] 25.7 µM | [9] 16.6 µM | [11] 26 µM | [12] 32.4 µM | [13] 31.7 µM | [14] 25.7 µM | CD69, CD69 (gene 969) 18.1 µM | [16] 18.4 µM

CCCC(=O)OCCC(C)C
not listed: [17] | CD38, CD38 (gene 952)
inactive: all other assays above
